# Source: PubChem BioAssay (National Center for Advancing Translational Sciences (NCATS))
# Shown are actives, neighbours in structure and some others; about 15% of the full set was active somewhere.
# TDP1 cell noCPT = qHTS for Inhibitors of human tyrosyl-DNA phosphodiesterase 1 (TDP1): qHTS in cells in absence of CPT. DT40 Tdp1-/- hTDP1 cells, no CPT, ATP luminescence, 48 h. Potency, µM (series often up to 46.2 µM), actives largely listed as inhibitors. 15% of 420,000 active. AID 686978, 2013; also: nearly all actives have a fitted effect of over 55% in size
#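 Chicken DT40 Tdp1-/- cells complemented with human TDP1, screened without camptothecin (DMSO vehicle only), 400 cells/well. Compounds pin-transferred, cells incubated at 37 °C for at least 48 hr. Growth read as ATP-dependent luminescence (CellTiter-Glo, 30 min at RT).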
# TDP1 cell CPT = DT40-hTDP1 cell growth loss with CPT; 12% of 420,000 active; AID 686979; Potency, µM (doses to about 46.2 µM), actives largely listed as inhibitors; chicken DT40 Tdp1-/-;hTDP1 cells + 20 nM CPT, ATP luminescence, 48 h; also: nearly all actives have a fitted effect of over 55% in size
#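 Cell growth measured by CellTiter-Glo luminescence after a minimum 48 h, 37 C compound exposure with 20 nM CPT in Tdp1-knockout DT40 cells stably expressing hTDP1, seeded 400/well; qHTS titration format.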
# VP16 counter = Gal4-VP16 reporter inhibition counter-screen | Drosophila S2 Gal4-VP16 UAS-luciferase, luminescence, 20 h | Potency, µM (series often up to 53.6 µM), actives largely listed as inhibitors | 3.5% of 310,000 active;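 also: Gal4-VP16 expression switched on by copper sulfate through the metallothionein promoter; nearly all actives have a fitted effect of over 50% in size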
# 12-LOX inh = blocks human arachidonate 12S-lipoxygenase | P18054 | purified 12hLO, xylenol orange hydroperoxide absorbance | Potency, µM (doses to about 108 µM), hits mostly inhibitors | 1.1% of 580,000 active
#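 Purified human 12hLO (150 nM final) in 25 mM Hepes, 0.01% Triton X-100, pH 7.0 was preincubated 15 min at room temperature with compound. Then 40 uM arachidonic acid was added, 30 min. Hydroperoxide was read by Fe-XO absorbance ratio 573/405 nm.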
# ELG1 DNA repair = blocks ELG1-dependent DNA repair in HEK293T cells; 2.3% of 330,000 active; AID 504467; Potency, µM (doses to about 46.1 µM), actives largely listed as inhibitors; HEK293T ELG1-luciferase reporter, luminescence, 16 h; DNA damage induced by 5-fluorouridine; also: nearly all actives have a fitted effect of over 55% in size
#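 Cells (2,000 per well) received 5-fluorouridine plus test compound or DMSO and were incubated 16 hr at 37 °C, 5% CO2. Luciferase activity was read by luminescence 30 min after ONE-Glo addition; signal suppression marked inhibition of damage-induced ELG1 function.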
# RORg inh = ROR gamma (mouse) transcription inhibition. Potency, µM (titrated, usually from 53.6 µM), usual class: inhibitors. Drosophila S2 Gal4-RORgamma UAS-luciferase reporter, 20 h. P51450. 5.4% of 310,000 active; also: nearly all actives have a fitted effect of over 60% in size
# Target sequence (P51450 whole entry, looked up, the tested form may be a part): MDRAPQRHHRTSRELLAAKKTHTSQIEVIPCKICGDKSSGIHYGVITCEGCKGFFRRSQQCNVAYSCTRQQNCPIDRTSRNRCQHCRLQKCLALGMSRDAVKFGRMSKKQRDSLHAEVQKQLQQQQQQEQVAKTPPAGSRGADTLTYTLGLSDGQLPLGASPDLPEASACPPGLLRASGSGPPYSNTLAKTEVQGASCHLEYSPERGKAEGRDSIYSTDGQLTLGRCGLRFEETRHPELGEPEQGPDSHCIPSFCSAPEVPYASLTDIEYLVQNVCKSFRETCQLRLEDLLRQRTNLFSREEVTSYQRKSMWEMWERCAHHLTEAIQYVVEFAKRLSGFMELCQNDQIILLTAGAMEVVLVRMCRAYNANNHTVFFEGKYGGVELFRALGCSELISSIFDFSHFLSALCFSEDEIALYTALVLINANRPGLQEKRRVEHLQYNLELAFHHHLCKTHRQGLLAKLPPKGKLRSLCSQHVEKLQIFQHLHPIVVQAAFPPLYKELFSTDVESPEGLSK
#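 Luminescence from a UAS-regulated Photinus luciferase reporter in stably transfected Drosophila Schneider cells is measured; decreased signal marks ROR gamma inhibition. Fusion expression is induced by 700 uM copper sulfate for 20 hr.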
# Hits are given with their value; . = inactive; ? = inconclusive; / = not tested or not shown; ! = not active in a repeat; [ ] = remark or other dose. Calls follow the shape of the dose curve; as a rule, active = well fitted curve in the direction sought with a large enough effect; inconclusive = small, poorly fitted or top-dose-only effect, or another doubt; inactive = no such curve, though single readings can be large; an effect the other way counts as inactive or inconclusive.
SMILES,TDP1 cell noCPT,TDP1 cell CPT,VP16 counter,12-LOX inh,ELG1 DNA repair,RORg inh
CCN(Cc1ccncc1)S(=O)(=O)c1ccc(C(C)=O)cc1,12µM,16µM,7.9µM,.,6.5µM,.
COc1ccc(CN2CCn3c(nnc3-c3ccccc3)C2)cc1,/,/,/,.[6.33 µM],/,/
COc1cc(C(=O)NC2=Nc3ccccc3N=C(C)C2c2ccccc2)cc(OC)c1OC (stereo not drawn),/,/,/,.,/,/
Cc1cc(NC(=O)c2ccco2)cc(-c2nc3cc(Cl)ccc3o2)c1O,11.6µM,18.4µM,/,.,/,/
CCc1c(C(=O)Nc2ccccc2)c(C)[nH]c(=S)c1C#N,.,.,.,4µM,.,.
CCOC(=O)c1ccc(Nc2cc(C)nc(C)c2C(=O)OCC)cc1,18.4µM,?,.,?,?,.
CC(=O)Nc1nc2ccccc2n1Cc1ccccc1,?,?,5.6µM,.,.,2.2µM
O=C(NCCS(=O)(=O)N1CCN(c2cccc(Cl)c2)CC1)c1cc(=O)c2ccccc2o1,2.1µM,?,.,.,.,.
O=C(NC(=S)Nc1cccc(NC(=O)c2ccccc2)c1)c1cccc([N+](=O)[O-])c1,.,?,.,28.2µM,.,?
Cc1ccc(Nc2nc(-c3cccnc3)nc3ccccc23)cc1,8.2µM,18.4µM,.,?,?,.
COc1ccc(-c2[nH]nc3ncc(-c4cccnc4OC)nc23)c(C)c1,/,/,/,.,/,/
CC1CCc2c(nc3ncnn3c2NCCc2ccccc2F)C1 (stereo not drawn),13µM,?,.,.,?,.
COc1ccc(CNC(=O)Cn2nc(C)c3c(C)n(-c4ccccc4)nc3c2=O)cc1OC,.,.,/,.,/,/
CCOc1ccc(-c2cc(C(=O)NCCc3ccccn3)[nH]n2)cc1,/,/,/,.,/,/
NC1=C(Cl)C(=O)c2ccc(S(N)(=O)=O)cc2C1=O,0.46µM,0.41µM,/,.,/,/
CCc1nnc(NC(=O)C2(c3ccccc3F)CCCC2)s1,/,/,/,.,/,/
COc1ccccc1-c1noc(-c2ccc(NCCc3ccccc3)c([N+](=O)[O-])c2)n1,.,.,/,.,/,/
c1cncc(-c2cnc([C@@H]3COCCN3Cc3ncc[nH]3)[nH]2)c1,/,/,/,.,/,/
CCN(CC)C(=O)N1c2ccccc2Sc2ccccc21,?,?,.,.,.,?
CC1(C)CC2CC(C)(CN2C(=O)c2ccccc2)C1 (stereo not drawn),.,16µM,.,.,.,.
CCOC(=O)N1CCC2(CC1)C(C#N)=C(N)Oc1c2c(C)nn1-c1cccc(Cl)c1,18µM,16µM,.,?,.,.
CCO[C@@H]1OC(C(=O)NCc2ccccc2)=C[C@H](c2ccc(Br)cc2)[C@H]1CCCO,?,23.1µM,.,?,?,.
Nc1ncccc1CN1CCC2(CC1)COCCN2C(=O)OCc1ccccc1,/,/,/,.,/,/
Nc1ccc2oc(-c3ccc(-c4ccccc4)cc3)nc2c1,/,/,/,.,/,/
COc1ccc(-c2cc(-c3cccnc3)cn3cncc23)cc1,/,/,/,.,/,/
SMILES,TDP1 cell noCPT,TDP1 cell CPT,VP16 counter,12-LOX inh,ELG1 DNA repair,RORg inh
Cc1ccnc(NC(=O)c2ccc3c(c2)NC(=O)C(C)S3)c1 (stereo not drawn),?,.,/,.,?,/
O=C(NCc1ccccc1)C1CCCN1S(=O)(=O)c1ccc(Cl)cc1 (stereo not drawn),.,?,.,?,.,.
S=C(NCCc1ccccc1)Nc1ccc(Nc2ccccc2)cc1,?,16.4µM,12.6µM,?,?,5.01µM
CCOC(=O)c1[nH]c(C)c(CCC(=O)N2CCC(C(=O)NCCN(C)C)CC2)c1C,/,/,/,.,/,/
CCc1nc(C)c(C(=O)N2CCC3(CC2)CC(c2ccccc2)CN(CC)C3)o1 (stereo not drawn),/,/,/,.,/,/
Cc1ccc(S(=O)(=O)N/N=C\c2cn(-c3ccccc3)nc2-c2ccccc2)cc1,.,.,.,.,.,?
CCCn1c(N)c(C(=O)CSc2cc(C)c3ccccc3n2)c(=O)[nH]c1=O,/,/,/,.,/,/
COc1ccccc1/C=C/CN1CCC(Oc2cc(C(=O)NC3CC3)ccc2OC)CC1,2.1µM,?,.,.,.,.
COc1ccc(NS(=O)(=O)c2cccc(C(=O)N/N=C/c3cn(-c4ccccc4)nc3-c3ccccc3)c2)cc1,?,16.4µM,.,.,.,?
Cc1c(Nc2ncccc2C(=O)O)cccc1C(F)(F)F,4.04µM!,?,.,.,.,.
O=C(COC(=O)c1ccccc1Sc1ccc(C(F)(F)F)cc1[N+](=O)[O-])NC12CC3CC(CC(C3)C1)C2,/,/,/,.,/,/
CN1c2cc(C(=O)NCc3cccc(F)c3)ccc2C(=O)N2CCCCC21 (stereo not drawn),/,/,/,.,/,/
COC(=O)c1c(NC(=O)c2ccoc2C)sc(C)c1C,.,.,.,.,.,.
CC(C)(C)c1nnc(NC(=O)C2CCN(C(=O)c3ccccc3Cl)CC2)s1,/,/,/,.,/,/
CCOC(=O)COc1ccc(C2NC(C(=O)O)CS2)cc1 (stereo not drawn),.,.,.,32µM,.,.
CCOc1ccc(CN2CCCCC23Cc2ccccc2CNC3=O)cc1 (stereo not drawn),/,/,/,.[6.33 µM],/,/
Cc1onc(-c2ccccc2)c1-c1n[nH]c(=S)n1-c1ccccc1,.,.,/,.,/,/
CCOC(=O)C1=C(CN2CCN(C(=O)OCC)CC2)NC(=O)NC1c1ccc(OC)c(COC)c1 (stereo not drawn),/,/,/,.,/,/
O=C(N/N=C/c1ccc(Cl)cc1Cl)c1n[nH]c2c1CCCC2,2.91µM,2.91µM,.,.,?,.
Cc1cccc(NC(=S)NC(C)CCc2ccccc2)c1 (stereo not drawn),?,?,3.2µM,40µM,.,7.1µM
O=C1/C(=C/c2ccccc2F)CCc2ccccc21,/,/,/,3.2µM,/,/
CCOC(=O)c1[nH]c(CN2CCN(c3ccc(OC)cc3)CC2)c(C(=O)OCC)c1C,13µM,.,.,.,18µM,.
COc1ccccc1/C=C/C=N/n1c(-c2ccc(C)cc2)n[nH]c1=S,?,?,2.82µM,?,.,1.12µM
O=C(CCc1ncc(-c2ccccc2)o1)NCc1ccccc1Cl,/,/,/,.,/,/
Cc1ccccc1Cn1nc(C)c(NC(=O)C2c3ccccc3Oc3ccccc32)c1C,14.6µM,11.6µM,.,.,.,.
COC(=O)c1c(C)oc2ccc(NS(=O)(=O)c3cc(OC)ccc3OC)cc12,10µM,10µM,?,.,?,.
C=CCN(CC=C)Cc1c(C)[nH]c2c(C)cc(C)cc2c1=O,/,/,/,.,/,/
